Records with an inconclusive call do not appear. Activity calls are given as the source filed them. Unless noted, calls come from the whole dose curve; as a rule, active = well fitted curve in the direction sought with a large enough effect in the repeat runs; inconclusive = weak or mixed curves; inactive = no such curve, though single readings can be large; an effect the other way counts as inactive or inconclusive.
Legend:
[1] = qHTS assay to identify small molecule antagonists of the retinoid-related orphan receptor gamma (ROR-gamma) signaling pathway - cell viability counter screen (AID 1159520); note: nearly all actives have a fitted effect of over 50% in size; note: potency is the fitted concentration of half-maximal effect
Summary of the method: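 Tet-on ROR gamma CHO cells were given compounds for 2 hr, then doxycycline hyclate at 1 uM final, and incubated 16 hr at 37 C. Viability was measured as ATP content by CellTiter-Glo luminescence.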

[2] = target: Nuclear receptor ROR-gamma (Homo sapiens) (UniProt P51449); assay: qHTS assay to identify small molecule antagonists of the retinoid-related orphan receptor gamma (ROR-gamma) signaling pathway (AID 1159521; note: nearly all actives have a fitted effect of over 50% in size; note: potency is the fitted concentration of half-maximal effect)
Summary of the method: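 Readout: ONE-Glo luciferase luminescence, 30 min at room temperature. System: Tet-on RORγ CHO, RORE-LUC. Sequence: compound 2 h, doxycycline 1 uM final, 16 h at 37 C.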

[3] = qHTS assay to identify small molecule agonists of the AP-1 signaling pathway - cell viability counter screen (AID 1159525; calls by dose curve; note: nearly all actives have a fitted effect of over 55% in size)
Summary of the method: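 Same-well cytotoxicity counter screen of the Tox21 10K library in ME-180 cells. The readout is ATP-dependent luminescence after 5 h compound treatment. Data are normalised to DMSO and tetra n-octyl ammonium bromide controls.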

[4] = qHTS assay to identify small molecule agonists of the AP-1 signaling pathway (AID 1159526; calls by dose curve)
[5] = target: Retinoic acid receptor RXR-alpha (Homo sapiens) (UniProt P19793); assay: qHTS assay to identify small molecule agonists of the RXR signaling pathway (AID 1159527; calls by dose curve; note: nearly all actives have a fitted effect of over 35% in size; note: potency is the fitted concentration of half-maximal effect)
Summary of the method: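 Reporter activation is measured as beta-lactamase activity via FRET substrate cleavage (emission 460/530 nm) in HEK 293T cells expressing an RXR-alpha-driven bla construct, following 16 hr compound exposure at 37 C.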

[6] = qHTS assay to identify small molecule agonists of the RXR signaling pathway - cell viability counter screen (AID 1159529); note: series mostly up to about 77 µM; nearly all actives have a fitted effect of over 50% in size
Summary of the method: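 Tox21 10K compounds were tested for cytotoxicity against GeneBLAzer RXR-alpha HEK 293T cells grown in 2% charcoal-stripped FBS. Exposure lasted 16 hr at 37 C, 5% CO2; viability read by CellTiter-Glo luminescence.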

[7] = qHTS assay to identify small molecule antagonists of the retinoid acid receptor (RAR) signaling pathway - cell viability counter screen (AID 1159551); note: nearly all actives have a fitted effect of over 35% in size
Summary of the method: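 C3RL4 RARE-luciferase line; cpds + retinol 1 uM final, 6 h, 37 C/5% CO2; CellTiter-Glo ATP luminescence, 30 min RT.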

[8] = qHTS assay to identify small molecule antagonists of the estrogen related receptor (ERR) signaling pathway from Tox21 library - cell viability counter screen (AID 1224834); note: nearly all actives have a fitted effect of over 30% in size
Summary of the method: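 Multiplexed viability counter screen in ERR cells: 17.5 h compound exposure at 37 C, CellTiter-Fluor added, 30 min at 37 C/5% CO2, fluorescence read.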

[9] = target: Luciferin 4-monooxygenase (Photinus pyralis) (UniProt P08659); assay: qHTS assay to identify small molecule inhibitors of firefly luciferase (AID 1224835); note: series mostly up to about 120 µM; nearly all actives have a fitted effect of over 25% in size
Summary of the method: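 Biochemical qHTS: compounds run as interplate titrations against purified firefly enzyme, with D-luciferin and ATP each at its KM concentration. Light output recorded by CCD imaging.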

[10] = qHTS assay to identify small molecule agonists of the constitutive androstane receptor (CAR) signaling pathway - cell viability counter screen (AID 1224836); note: series mostly up to about 92 µM; nearly all actives have a fitted effect of over 45% in size
Summary of the method: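 Fluorescence from CellTiter-Fluor indicates live cells after 23 h exposure. The human hepatoma line expresses hCAR and a CYP2B6-2.2kb reporter. Incubation medium contains 0.75 uM PK11195 (final).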

[11] = qHTS assay to identify small molecule antagonists of the constitutive androstane receptor (CAR) signaling pathway - cell viability counter screen (AID 1224837); note: series mostly up to about 92 µM; nearly all actives have a fitted effect of over 45% in size
Summary of the method: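 Read-out: CellTiter-Fluor fluorescence after 23 hr at 37 C/5% CO2. Cells: HepG2 double-stable for hCAR and CYP2B6-2.2kb. Compounds tested at 15 concentrations in the presence of CITCO, final concentration 50 nM.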

[12] = qHTS assay to identify small molecule antagonists of the retinoic acid receptor (RAR) signaling pathway (AID 1159552; note: nearly all actives have a fitted effect of over 50% in size)
Summary of the method: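 Overnight-plated C3RL4 reporter cells get compound, then retinol to 1 uM final; plates sit 6 hr at 37 C, 5% CO2. A luciferase reagent is added and light output recorded after 30 min at room temperature.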

[13] = qHTS assay to identify small molecule antagonists of the estrogen related receptor (ERR) signaling pathway - cell viability counter screen (AID 1224818); note: series mostly up to about 46 µM
Summary of the method: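 Fluorescence from CellTiter-Fluor, read 30 min after reagent addition at 37 C, measured viability of ERR cells exposed to compounds for 17.5 h. Cells had settled 6 h before dosing.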

[14] = qHTS assay to identify small molecule antagonists of the estrogen related receptor (ERR) signaling pathway (AID 1224819)
Summary of the method: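 Luminescence readout (One-Glo, 30 min, RT) of ERR cell line after 18 h compound exposure at 37 C; cells seeded 2,000/well, pre-incubated 6 h, compounds pinned from DMSO stocks.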

[15] = qHTS assay to identify small molecule agonists of the estrogen related receptor (ERR) signaling pathway (AID 1224820)
Summary of the method: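 Luminescence readout (One-Glo, 30 min RT) from NTP-supplied ERR cell line exposed to compounds for 18 h at 37 C. Cells seeded 2,000 per well and pre-incubated 6 h before pin-tool compound transfer.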

[16] = test system: estrogen-related receptor alpha (ERRalpha) with PGC-1alpha coactivator, human; assay: qHTS assay to identify small molecule antagonists of the estrogen related receptor signaling pathway with the pleiotropic PPARgamma coactivator (PGC) (AID 1224821; calls by dose curve)
Summary of the method: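 PGC/ERR reporter cells; 6 h pre-incubation 37 C/5% CO2; pin-tool compound in DMSO, 18 h 37 C; One-Glo added, 30 min RT; luminescence read. qHTS antagonist mode.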

[17] = qHTS assay to identify small molecule antagonists of the estrogen related receptor signaling pathway with the pleiotropic PPARgamma coactivator (PGC) cell viability counter screen (AID 1224822; note: series mostly up to about 46 µM)
Summary of the method: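 Fluorescence read-out of CellTiter-Fluor after 30 min at 37 C; PGC/ERR cells, 2,000 per well, had been exposed to DMSO-dissolved compounds for 17.5 h following a 6 h pre-incubation.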

[18] = qHTS assay to identify small molecule agonists of the estrogen related receptor signaling pathway with the pleiotropic PPARgamma coactivator (PGC) (AID 1224823)
Summary of the method: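 Luminescence readout (One-Glo, 30 min RT) from PGC/ERR cell line treated 18 h at 37 C with pin-tool-delivered DMSO compound solutions; cells plated 6 h before dosing. Quantitative HTS format.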

[19] = qHTS assay to identify small molecule antagonists of the vitamin D receptor (VDR) signaling pathway - cell viability counter screen (AID 743225); note: nearly all actives have a fitted effect of over 50% in size
Summary of the method: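 Cytotoxicity toward the VDR-bla HEK 293T line was scored by ATP-based CellTiter-Glo luminescence, read in the wells already used for the beta-lactamase readout after 16 h compound treatment under 3 nM 1-alpha,25-dihydroxyvitamin D3 stimulation.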

Measured: Potency

Chain of Retinoic acid receptor RXR-alpha (Homo sapiens) (P19793 whole entry, looked up): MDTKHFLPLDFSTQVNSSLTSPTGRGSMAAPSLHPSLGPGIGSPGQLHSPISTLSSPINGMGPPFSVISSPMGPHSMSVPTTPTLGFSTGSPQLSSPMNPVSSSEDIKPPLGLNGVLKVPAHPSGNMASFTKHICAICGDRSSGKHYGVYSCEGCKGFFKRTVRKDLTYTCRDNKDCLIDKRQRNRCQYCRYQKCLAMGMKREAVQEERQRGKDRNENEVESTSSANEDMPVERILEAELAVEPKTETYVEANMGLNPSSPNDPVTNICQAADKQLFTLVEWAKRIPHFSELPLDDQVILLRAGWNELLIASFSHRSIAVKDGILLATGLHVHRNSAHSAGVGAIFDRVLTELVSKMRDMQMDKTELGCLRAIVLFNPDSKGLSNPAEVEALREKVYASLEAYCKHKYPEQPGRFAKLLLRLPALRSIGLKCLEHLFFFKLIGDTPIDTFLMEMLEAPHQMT
Chain of Luciferin 4-monooxygenase (Photinus pyralis) (P08659 whole entry, looked up): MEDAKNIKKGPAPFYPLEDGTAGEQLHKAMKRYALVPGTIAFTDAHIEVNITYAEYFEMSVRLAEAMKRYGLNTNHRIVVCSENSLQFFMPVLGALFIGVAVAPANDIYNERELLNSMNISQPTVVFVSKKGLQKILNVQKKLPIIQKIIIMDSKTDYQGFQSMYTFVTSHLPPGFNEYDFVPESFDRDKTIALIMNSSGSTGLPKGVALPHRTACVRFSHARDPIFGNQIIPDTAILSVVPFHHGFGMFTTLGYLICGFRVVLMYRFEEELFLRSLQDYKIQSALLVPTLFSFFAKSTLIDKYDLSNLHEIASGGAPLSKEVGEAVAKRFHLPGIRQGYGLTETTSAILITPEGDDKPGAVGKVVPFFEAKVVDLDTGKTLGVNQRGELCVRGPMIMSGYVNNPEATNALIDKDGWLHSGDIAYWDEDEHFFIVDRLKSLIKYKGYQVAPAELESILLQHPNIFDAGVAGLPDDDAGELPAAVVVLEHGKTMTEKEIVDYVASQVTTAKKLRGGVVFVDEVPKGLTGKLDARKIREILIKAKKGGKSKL

NC(=O)c1ccccc1Cl
inactive: [1] | [2] | [3] | [4] | [5] | [6] | [7] | [8] | [9] | [10] | [11]

CCc1cccc(C)c1N(C(=O)C(=O)O)C(C)COC (stereo unspecified)
inactive: [1] | [2] | [3] | [5] | [6] | [7] | [12] | [8] | [9] | [10] | [11]

Cn1ccnc1
inactive: [1] | [2] | [3] | [4] | [5] | [7] | [13] | [14] | [15] | [16] | [17] | [18] | [8] | [9] | [10] | [11]

O=[N+]([O-])c1ccc(CO)cc1
inactive: [1] | [2] | [3] | [4] | [5] | [12] | [8] | [9] | [10] | [11]

C1=CCCC1
inactive: [1] | [2] | [3] | [4] | [5] | [6] | [7] | [12] | [8] | [9] | [10]

Cc1c[nH]c(=O)[nH]c1=O
inactive: [1] | [2] | [3] | [4] | [6] | [7] | [12] | [8] | [9] | [10]

SC1CCCCC1
inactive: [19] | [1] | [2] | [3] | [4] | [5] | [8] | [9] | [10] | [11]

CC/C=C(\C)C=O
inactive: [1] | [2] | [3] | [4] | [5] | [6] | [7] | [8] | [9] | [10]

C/C=C/C(=O)C1=C(C)C=CCC1(C)C
inactive: [1] | [2] | [3] | [4] | [5] | [7] | [8] | [9] | [10]

CCN(CC)c1ccc(C=O)cc1
inactive: [1] | [2] | [3] | [4] | [6] | [7] | [12] | [8] | [10] | [11]

CCC(=O)OC/C=C(\C)CCC=C(C)C
inactive: [1] | [2] | [3] | [4] | [5] | [6] | [7] | [8] | [9] | [10] | [11]

O=c1cc[nH]cc1
inactive: [1] | [2] | [3] | [4] | [6] | [8] | [9] | [10] | [11]

CC(C)(C)c1cc(CCC(=O)OCCSCCOC(=O)CCc2cc(C(C)(C)C)c(O)c(C(C)(C)C)c2)cc(C(C)(C)C)c1O
inactive: [1] | [2] | [3] | [4] | [5] | [6] | [8] | [9] | [10] | [11]

CC(=O)CC(N)=O
inactive: [1] | [2] | [3] | [4] | [5] | [7] | [12] | [8] | [9] | [10] | [11]

CCOC(=O)[C@H](C)O
inactive: [1] | [2] | [3] | [4] | [5] | [7] | [12] | [8] | [9] | [10] | [11]

O=c1[nH]cccc1O
inactive: [1] | [2] | [3] | [4] | [5] | [6] | [7] | [12] | [9] | [10] | [11]

CCN(CCC#N)c1ccc(N=Nc2ccc([N+](=O)[O-])cc2)cc1
inactive: [1] | [2] | [3] | [4] | [5] | [6] | [12] | [8] | [9] | [10] | [11]

Cc1cccc2c1ccc1ccccc12
inactive: [1] | [2] | [3] | [4] | [5] | [6] | [7] | [8] | [10] | [11]

c1ccc2occc2c1
active: [5] 12.3 µM
inactive: [1] | [2] | [3] | [6] | [7] | [13] | [14] | [15] | [16] | [17] | [18] | [8] | [9] | [10] | [11]

O=C(CCN1CCC(c2ccccc2)C1)c1ccc2c(c1)OCCO2 (stereo unspecified)
inactive: [19] | [3] | [7] | [8] | [9] | [10]
active: [1] 26.6 µM | [2] 33.5 µM

From PubChem BioAssay (Tox21)
